Assay outcomes: PubChem, National Center for Advancing Translational Sciences (NCATS)
Most compounds without a hit are left out; they make up all but 10% or so of the library.
PNC inhibitor: High Content Assay for Compounds that inhibit the Assembly of the Perinucleolar Compartment; PC3M PTB-GFP, PNC prevalence imaging, 16 h; stronger effect = lower value; activity change (PNC), negative = inhibition, % at 10 µM; 140,000 compounds, 3.1% hits;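 active = readout at or below -70, meaning at least 70% loss of cells showing the perinucleolar compartment, a nuclear body marking cancer cells; inconclusive = readout between -30 and a set limit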;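 also: plate controls were DMSO wells for no effect and camptothecin positive control wells for full effect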
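Read-out is percentage of cells bearing a perinucleolar compartment, from automated 20x imaging of fixed, Hoechst-stained PC3M PTB-GFP cells. Cells were seeded 4 h, then exposed 16 h to compound (23 nl of library stock) in duplicate plates.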
ALDH1A1 block: qHTS Assay for Inhibitors of Aldehyde Dehydrogenase 1 (ALDH1A1); Aldehyde dehydrogenase 1A1 (Homo sapiens), P00352; Potency, µM (top dose mostly 75.3 µM), for the others: at the top dose activity, negative = inhibition, usual class: inhibitors; AID 1030, 2008; 220,000 compounds, 7.3% hits; Purified ALDH1A1, NADH fluorescence, propionaldehyde substrate;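 also: potency is read from the fitted curve at half-maximal effect; plate controls were no enzyme wells and a reference inhibitor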
Lamin A splicing: qHTS Assay for Modulators of Lamin A Splicing; HeLa LMNA splicing GFP/RFP minigene ratio, 48 h; Potency, µM (series often up to 46.1 µM), inactives show at the top dose ratio change, negative = inhibition, hits mostly inhibitors; 200,000 compounds, 0.01% hits; active = well fitted inhibition curve with a large enough effect in the signal ratio, with a control signal flat, not every such curve was filed as active; inconclusive = small, poorly fitted or top-dose-only effect, or effect the other way, or a change in a side signal; the % refers to the signal ratio; also: potency is read from the fitted curve at half-maximal effect
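Read-out is the ratio of GFP to DsRed2 object intensity, acquired by 488 nm laser-scanning cytometry on HeLa lamin A-EGFP minigene reporter cells. Compound incubation 48 hrs at 37 °C in Opti-MEM with 2% FBS; DMSO 0.5% final.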
ALOX12 inhib: qHTS Assay for Inhibitors of 12-hLO (12-human lipoxygenase) | purified 12-hLO, xylenol orange hydroperoxide absorbance | Potency, µM (doses to about 57.1 µM), for the others: at the highest dose activity change, negative = inhibition, most hits filed as inhibitors | 150,000 compounds, 0.12% hits | AID 1452, 2008; active = well fitted inhibition curve with a large enough effect; inconclusive = small, poorly fitted or top-dose-only effect; also: potency is read from the fitted curve at half-maximal effect; nearly all actives have a fitted effect of over 55% in size
Target sequence (P18054 whole entry, looked up): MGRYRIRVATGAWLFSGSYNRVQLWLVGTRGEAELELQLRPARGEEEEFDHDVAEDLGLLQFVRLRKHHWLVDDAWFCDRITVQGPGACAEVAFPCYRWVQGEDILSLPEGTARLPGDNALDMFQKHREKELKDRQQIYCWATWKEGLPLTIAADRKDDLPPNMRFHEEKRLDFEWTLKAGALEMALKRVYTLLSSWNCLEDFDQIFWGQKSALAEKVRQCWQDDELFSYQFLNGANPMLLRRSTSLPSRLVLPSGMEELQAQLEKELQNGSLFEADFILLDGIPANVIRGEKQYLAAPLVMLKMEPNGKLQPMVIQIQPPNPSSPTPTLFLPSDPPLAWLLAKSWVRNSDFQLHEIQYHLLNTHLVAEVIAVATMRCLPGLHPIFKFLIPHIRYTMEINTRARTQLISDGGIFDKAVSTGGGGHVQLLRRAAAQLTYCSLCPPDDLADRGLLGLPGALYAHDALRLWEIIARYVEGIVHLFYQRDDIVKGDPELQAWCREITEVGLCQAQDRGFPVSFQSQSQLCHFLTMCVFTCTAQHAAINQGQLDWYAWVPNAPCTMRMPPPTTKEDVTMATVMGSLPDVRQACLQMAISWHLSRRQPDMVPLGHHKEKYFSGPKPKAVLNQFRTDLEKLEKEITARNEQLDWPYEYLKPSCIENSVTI
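150 nM 12hLO, 25 mM Hepes pH 7.0 + 0.01% Triton X-100; cpd preinc 15 min RT; 40 uM arachidonic acid, 30 min RT; Fe-XO 30 min; A573/A405 ratio as read-out.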
HPGD inh: qHTS Assay for Inhibitors of HPGD (15-Hydroxyprostaglandin Dehydrogenase); 15-hydroxyprostaglandin dehydrogenase [NAD(+)] (Homo sapiens), P15428; purified HPGD, NADH fluorescence kinetic, PGE2 substrate; Potency, µM, for inactives: top-dose activity change, negative = inhibition, hits mostly inhibitors; 150,000 compounds, 4.3% hits; also: potency is read from the fitted curve at half-maximal effect
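20 nM HPGD preincubated 15 min at room temperature with compound in 50 mM Tris-HCl pH 8, 0.01% Tween 20. Started with 1 mM NAD+ and 30 uM prostaglandin E2; NADH fluorescence (360/450 nm) read 5 times over 30-s intervals, last minus first.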
Numbers without * were called inactive; ? = inconclusive; . = no result shown; [ ] = another dose, or the depositor's remark. Unless noted, calls follow the shape of the dose curve; as a rule, active = well fitted inhibition curve with a large enough effect (not every such curve was filed as active); inconclusive = small, poorly fitted or top-dose-only effect, or another doubt; inactive = no such curve, though single readings can be large or run the other way. Unless noted, % is scaled to controls: 0 for no effect and ±100 for the full control effect.

SMILES	PNC inhibitor	ALDH1A1 block	Lamin A splicing	ALOX12 inhib	HPGD inh
O=C(O)C1CC(=O)N(c2ccc(OCc3c(F)cccc3Cl)cc2)C1 (stereo unspecified)	-107.7*	4.3%	1.1%	0.2%	1.58µM*
CC(C)c1cc(C(=O)Nc2cc(Br)ccc2O)no1	34.3	3.7%	-5.0%	-0.6%	8.91µM*
O=C(NC(=S)NCCC1=CCCCC1)c1ccccc1Br	.	7.08µM*	.	.	.
O=S(=O)(O)c1ccc(NN(c2c(O)ccc3ccccc23)S(=O)(=O)O)cc1	.	7.5%[13.5 µM]	.	-1.3%[11.4 µM]	-14.7%
CSC(=S)N/N=C(\C)c1ccccc1	.	-14.2%	?	.	.
CN1CCCC2(CCN(S(=O)(=O)c3ccccc3)CC2)C1	.	7.1%	.	3.4%	-10.8%
C=CCn1c(O)c(N=NC(=S)Nc2ccccc2C)c2cc(S(=O)(=O)N3CCOCC3)ccc21	?	10µM*	?	2.8%	-24.7%
O=c1c2oc3nc4c(cc3c2ncn1CCCc1ccccc1)CCCC4	.	3.98µM*	.	.	.
COCCn1cnnc1SCC(=O)Nc1ccc(Br)cc1F	.	12.6µM*	.	.	.
Cc1cccc(N2CCN(C(=O)CN3CCSc4ccccc43)CC2C)c1 (stereo unspecified)	.	.	-7.8%[46 µM]	.	.
O=C(NC(=S)Nc1ccc(S(=O)(=O)Nc2nccs2)cc1)c1ccc(F)c(F)c1	23.0	25.1µM*	-2.9%	-24.6%	-6.8%
COc1cc(NC(=O)Cn2c(-c3ccccc3)cc(C(C)=O)c2C)cc(OC)c1	.	.	-14.1%[46 µM]	.	.
CCCCCCCC/C=C\CCCCCCCC(=O)N(CCO)CCO	.	?	.	-0.4%	-8.4%
COc1ccc2nc(NC(=O)c3ccc(S(=O)(=O)N4CCCC(C)C4)cc3)sc2c1 (stereo unspecified)	.	.	-9.2%[46 µM]	.	.
O=C(Nc1ccc(C(=O)N2CCCC2)cc1)c1ccccc1[N+](=O)[O-]	.	6.9%	.	.	.
Cc1ccc(S(=O)(=O)NNC(=O)c2ccncc2)cc1	32.0	3.2%	-11.2%	1.1%	-1.6%
Cn1cc(-c2cc3n(n2)CCC(=O)N3CCCC(=O)NCc2ccc(F)cc2)c2ccccc21	.	.	-1.5%[46 µM]	.	.
COc1cccc([C@@H]2Oc3ccc(Br)cc3C(=O)[C@H]2OC(=O)Nc2ccc(OC(F)F)cc2)c1	.	10.1%	.	.	-16.8%
CCOC(=O)C1CCN(C(=O)Nc2ccc(Cl)cc2Cl)CC1	2.2	10.4%	4.1%	-4.8%	-9.7%
O=C(Nc1ccc(F)c(F)c1)c1cc(S(=O)(=O)NCc2ccc3c(c2)OCO3)ccc1F	.	.	-8.2%[46 µM]	.	.
COC(=O)CNC(=O)C1(CC(C)C)C=CCN1C(=O)c1ccccc1 (stereo unspecified)	.	-0.1%	.	-6.5%	-1.4%
CCCOc1ccc(N2CC(C(=O)NCCc3ccc(OC)c(OC)c3)CC2=O)cc1 (stereo unspecified)	.	6.9%	.	.	.
COC(=O)c1sccc1NC(=S)N(C)C1CCCCC1	.	0.355µM*	14.4%[46 µM]	.	.
O=C(N/N=C/c1ccsc1)c1cc(-c2ccncc2)nc2ccccc12	-113.8*	-8.9%	?	-4.3%	-8.1%
COc1cccc(-c2cncnc2NCc2cnc(C)cn2)c1	.	6.9%	?	.	.
SMILES	PNC inhibitor	ALDH1A1 block	Lamin A splicing	ALOX12 inhib	HPGD inh
O=C(c1ccc(CSc2nc3ccncc3[nH]2)cc1)N1CCCCC1	33.6	25.1µM*	?	-1.2%	0.562µM*
CCc1ccc(NC(=O)CSc2nnc(-c3nonc3NC(C)=O)n2-c2ccccc2)cc1	.	.	6.7%[46 µM]	.	.
Cc1ccsc1/C=N/n1c(-c2ccncc2)n[nH]c1=S	18.3	-6.2%	?	-1.9%	28.2µM*
CC(C)(N=NC(C)(C)C1=NCCN1)C1=NCCN1	.	0.0%[13.5 µM]	.	-4.7%[11.4 µM]	-11.9%
O=C(Cn1cnc2c(nnn2-c2ccc(F)cc2)c1=O)N1CCCc2ccccc21	-23.0	28.2µM*	?	-10.6%	-22.8%
CC(C)(C)c1ccc(C(=O)N2CCCN(C(=O)c3ccc(C(C)(C)C)cc3)CC2)cc1	191.2	?	1.2%	2.8%	-9.8%
C=CCc1cccc2cc(C(=O)NC3=C(C#N)CCC3)c(=O)oc12	-124.4*	0.891µM*	-2.9%	-1.3%	-10.0%
